Measured values reported in article PMC5540273 (PLoS ONE, 2017).

Tests used:
Conditions in all cases: concentration: 1 μM, replicates: in singlicate; n = 1
[1] = test system: MKNK1
[2] = test system: MKNK2
[3] = test system: T1, MLCK
T1 construct: gene MYLK3

[4] = test system: T2, MLK1
T2 construct: gene MAP3K9

[5] = test system: MLK2
[6] = test system: MLK3
[7] = test system: MRCKA
[8] = test system: T3, MRCKB
T3 construct: gene CDC42BPB

[9] = test system: MST1R
[10] = test system: T4, MST1
T4 construct: gene STK4

[11] = test system: T5, MST2
T5 construct: gene STK3

[12] = test system: T6, MST3
T6 construct: gene STK24

[13] = test system: MST4
[14] = test system: MTOR
[15] = test system: MUSK
[16] = test system: MYLK2
[17] = test system: MYLK4
[18] = test system: MYLK
[19] = test system: MYO3A
[20] = test system: MYO3B
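Also: KINOMEscan kinase panel screen.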

Compound | %Inh [1] [%] | %Inh [2] [%] | %Inh [3] [%] | %Inh [4] [%] | %Inh [5] [%] | %Inh [6] [%] | %Inh [7] [%] | %Inh [8] [%] | %Inh [9] [%] | %Inh [10] [%] | %Inh [11] [%] | %Inh [12] [%] | %Inh [13] [%] | %Inh [14] [%] | %Inh [15] [%] | %Inh [16] [%] | %Inh [17] [%] | %Inh [18] [%] | %Inh [19] [%] | %Inh [20] [%]
O=C(O)COc1ncnc2cc(-c3ccc4[nH]ncc4c3)sc12 | 8 | 13 | 1 | 10 | 4 | 0 | 0 | 0 | 25 | 73 | 40 | 24 | 0 | 14 | 9 | 31 | 22 | 7 | 0 | 0
CC1=C(C(=O)Nc2cc3cn[nH]c3cc2F)C(c2ccc(C(F)(F)F)cc2)CC(=O)N1 (stereo not shown) [GSK429286] | 0 | 19 | 17 | 0 | 0 | 0 | 1 | 23 | 36 | 0 | 0 | 0 | 0 | 13 | 6 | 0 | 0 | 13 | 0 | 0
Cc1ccc(NC(=O)Nc2cc(C(C)(C)C)nn2-c2ccccc2)cc1 [GSK1014915] | 28 | 91.9 | 2 | 0 | 0 | 12 | 23 | 8 | 41 | 52 | 23 | 5 | 13 | 30 | 17 | 9 | 4 | 11 | 0 | 0
Cn1cncc1-c1ccc2ncnc(Nc3ccc(OCc4ccccc4)cc3)c2c1 [GW320571] | 24 | 27 | 7 | 8 | 26 | 20 | 8 | 17 | 29 | 14 | 0 | 0 | 0 | 30 | 21 | 20 | 0 | 6 | 0 | 0
Nc1ncnc2[nH]c(-c3ccccc3)nc12 [AH5015] | 0 | 39 | 0 | 11 | 5 | 4 | 0 | 0 | 3 | 100 | 0 | 0 | 1 | 9 | 18 | 0 | 30 | 7 | 8 | 0
CN(C)CCN(C)C(=O)c1cc(-c2ccncc2)c(-c2ccc(Cl)c(O)c2)o1.Cl.Cl [SB-710397] | 2 | 1 | 12 | 0 | 0 | 0 | 17 | 2 | 42 | 0 | 0 | 0 | 0 | 33 | 18 | 11 | 0 | 10 | 0 | 0
COc1ccc(Nc2nccc(NCCNC(=O)Nc3ccccc3F)n2)cc1 [GSK1379901] | 24 | 13 | 0 | 0 | 0 | 25 | 23 | 0 | 16 | 0 | 0 | 0 | 0 | 22 | 15 | 0 | 0 | 15 | 12 | 0
COc1cccc(-c2cc(-c3c[nH]nc3-c3ccccn3)ccn2)c1 [GW680338] | 6 | 0 | 8 | 0 | 43 | 9 | 16 | 0 | 35 | 4 | 0 | 0 | 30 | 33 | 0 | 0 | 9 | 0 | 8 | 3
Cc1cccc(-c2nc(-c3ccc(S(C)(=O)=O)cc3)sc2-c2ccnc(NCCc3ccccc3)c2)c1 | 3 | 0 | 0 | 0 | 2 | 0 | 6 | 0 | 28 | 0 | 4 | 0 | 32 | 0 | 0 | 14 | 12 | 0 | 10 | 0
O=c1cc(N2CCOCC2)nc2n(Cc3cccc(Cl)c3Cl)ccn12 [GSK2286295] | 7 | 1 | 16 | 0 | 0 | 7 | 8 | 0 | 25 | 0 | 0 | 0 | 0 | 17 | 8 | 2 | 0 | 25 | 0 | 8
Cl.c1ccc(-c2n[nH]cc2-c2ccnc(-c3ccc(CN4CCOCC4)cc3)c2)nc1 [GW776245] | 1 | 0 | 0 | 13 | 25 | 10 | 29 | 0 | 0 | 21 | 0 | 0 | 0 | 42 | 1 | 10 | 0 | 2 | 0 | 1
COc1cc2ncnc(Nc3ccc4nc(-c5ccccc5)[nH]c4c3)c2cc1OC.Cl [GW282450] | 2 | 2 | 0 | 0 | 0 | 33 | 14 | 14 | 26 | 0 | 0 | 0 | 0 | 16 | 10 | 0 | 8 | 29 | 21 | 0
Cc1c(Cn2ccn3c(=O)cc(N4CCOCC4)nc23)cccc1C(F)(F)F [GSK2289044] | 0 | 0 | 7 | 0 | 0 | 3 | 0 | 0 | 27 | 1 | 0 | 0 | 0 | 15 | 17 | 0 | 0 | 16 | 12 | 2
O=C(Nc1n[nH]c2nc(-c3nccs3)c(Br)cc12)C1CC1 [SB-742251] | 59 | 51 | 48 | 0 | 0 | 0 | 3 | 0 | 18 | 3 | 0 | 0 | 0 | 16 | 0 | 93.4 | 23 | 7 | 0 | 0
O=C1NC(=O)C(N2CCc3ccccc32)=C1c1ccccc1Cl [SB-373598] | 7 | 0 | 18 | 14 | 50 | 46 | 0 | 5 | 7 | 87 | 0 | 0 | 8 | 15 | 2 | 22 | 0 | 8 | 14 | 9
Nc1nc(-c2nccs2)c(-c2ccnc3ccccc23)s1 [GW693542] | 11 | 6 | 0 | 6 | 0 | 0 | 12 | 0 | 33 | 2 | 75 | 0 | 0 | 15 | 15 | 11 | 0 | 11 | 3 | 0
CS(=O)(=O)c1ccc(-c2nc3n(c2-c2ccncc2)CCC3)cc1 [SKF-105942] | 9 | 6 | 0 | 0 | 0 | 1 | 14 | 2 | 19 | 0 | 0 | 0 | 0 | 0 | 12 | 0 | 4 | 17 | 25 | 77
Cc1csc(-c2nc(Nc3ccncc3)c3ccccc3n2)n1 [GW869640] | 0 | 38 | 2 | 8 | 60 | 0 | 0 | 44 | 11 | 18 | 0 | 11 | 40 | 74 | 11 | 5 | 0 | 26 | 2 | 36
CC(C)(C)c1ccc(C(=O)Nc2cn3cc(Cl)ccc3n2)cc1 | 0 | 0 | 54 | 0 | 8 | 0 | 0 | 0 | 5 | 0 | 0 | 0 | 0 | 31 | 0 | 0 | 0 | 9 | 7 | 0
O=C(Nc1n[nH]c2cc(-c3cccc(F)c3F)ccc12)C1CC1 [SB-733894] | 0 | 20 | 18 | 0 | 0 | 4 | 6 | 17 | 6 | 0 | 31 | 0 | 8 | 0 | 0 | 90.2 | 0 | 8 | 2 | 0
Cn1ccc2ncnc(Oc3ccc(Nc4nc5ccccc5[nH]4)cc3)c21 | 0 | 0 | 0 | 0 | 20 | 0 | 0 | 0 | 18 | 8 | 5 | 0 | 0 | 0 | 21 | 0 | 0 | 0 | 0 | 0
Cc1cc(NCC(c2ccccc2)c2ccccc2)nc(NCc2ccc(C(F)(F)F)cc2)n1 [GW497681] | 0 | 0 | 3 | 0 | 0 | 0 | 3 | 0 | 10 | 0 | 0 | 3 | 0 | 1 | 0 | 0 | 0 | 15 | 34 | 0
O=S(=O)(c1ccc(-c2ccnc3[nH]ccc23)cc1)N1CCCC1 [GSK846226] | 14 | 46 | 4 | 0 | 0 | 0 | 0 | 0 | 16 | 0 | 4 | 14 | 0 | 12 | 0 | 3 | 62 | 22 | 10 | 0
Cc1cc(-c2ccc3c(c2)CC[C@@H](N[C@@H](C)c2ccccc2)C3)cnc1N.Cl [GW412617] | 13 | 3 | 0 | 0 | 15 | 32 | 0 | 4 | 38 | 1 | 15 | 0 | 0 | 14 | 28 | 21 | 8 | 10 | 0 | 0
Fc1cc(Cl)ccc1Nc1ccnc2cc(I)ccc12 [GW551191] | 0 | 18 | 2 | 0 | 0 | 0 | 16 | 0 | 82 | 0 | 9 | 0 | 0 | 8 | 0 | 0 | 0 | 11 | 13 | 0
CCn1c(-c2ccccn2)nc2cnccc21 [SB-736398] | 26 | 24 | 0 | 12 | 0 | 7 | 14 | 0 | 47 | 29 | 0 | 0 | 0 | 0 | 5 | 3 | 2 | 0 | 18 | 0
Cl.O=C(Nc1cccc(-c2nn3ncccc3c2-c2ccnc(Nc3cccnc3)n2)c1)c1c(F)cccc1F [GSK312879] | 0 | 30 | 0 | 0 | 31 | 1 | 1 | 8 | 26 | 17 | 19 | 0 | 0 | 15 | 23 | 13 | 1 | 2 | 0 | 0
COc1ccc(C2=C(Nc3cccc(C(=O)O)c3)C(=O)NC2=O)cc1 [SB-390765] | 0 | 43 | 27 | 0 | 0 | 27 | 0 | 8 | 24 | 0 | 0 | 9 | 16 | 0 | 9 | 0 | 0 | 14 | 12 | 0
Fc1cccc(COc2nnc(-c3ccc4c(c3)CCO4)o2)c1 | 0 | 0 | 7 | 0 | 19 | 0 | 0 | 1 | 10 | 0 | 0 | 25 | 0 | 3 | 3 | 0 | 4 | 0 | 0 | 5
